Data: PubChem BioAssay
Potency and affinity values are given separately. Activity calls are given as the source filed them. Entries that show only a call come without a potency. Unless noted, no rule for the calls is given here.

biological target: Calcium-dependent protein kinase 1 (Plasmodium falciparum (isolate 3D7)) (UniProt P62344); experiment: PfCDPK1 kinase inhibitors, biochemical, TCAMS library (AID 1159585; cut-off not given, nearly all actives have IC50 up to about 0.98 µM;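 also: inhibitors leave more ATP so luminescence rises with inhibition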); conditions: recombinant PfCDPK1, Kinase-Glo ATP depletion luminescence
Sequence (P62344 whole entry, looked up): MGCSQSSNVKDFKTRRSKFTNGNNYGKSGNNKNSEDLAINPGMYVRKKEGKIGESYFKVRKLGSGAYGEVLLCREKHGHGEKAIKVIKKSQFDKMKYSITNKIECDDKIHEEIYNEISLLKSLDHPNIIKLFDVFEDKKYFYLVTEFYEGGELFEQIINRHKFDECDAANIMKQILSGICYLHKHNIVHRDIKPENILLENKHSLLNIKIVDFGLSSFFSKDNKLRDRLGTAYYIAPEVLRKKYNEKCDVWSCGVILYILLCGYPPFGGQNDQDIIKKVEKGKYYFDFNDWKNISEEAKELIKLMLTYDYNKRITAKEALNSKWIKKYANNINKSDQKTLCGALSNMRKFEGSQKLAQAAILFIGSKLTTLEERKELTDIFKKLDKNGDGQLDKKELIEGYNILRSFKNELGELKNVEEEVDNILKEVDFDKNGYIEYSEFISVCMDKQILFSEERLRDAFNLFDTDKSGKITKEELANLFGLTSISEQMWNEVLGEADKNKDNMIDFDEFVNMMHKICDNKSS

Structure (SMILES)	outcome
CN1CCC(N2CCN(Cc3cccc(-c4ccc(-c5nc6ccccc6[nH]5)cc4)c3)CC2)CC1	inactive
CCCCCn1c(Sc2ccc(C#N)c([N+](=O)[O-])c2)nnc1-c1cc(OC)cc(OC)c1	inactive
CCN(CC)C(=O)c1cccc(/C=C/c2ccc(-c3c(C)[nH]c(C)c(Cl)c3=O)cc2)c1	inactive
O=C(NC1CC1)c1cnc(N2CCC(c3ccccc3)CC2)c(Cl)c1	inactive
COc1ccc2nccc([C@@H](O)CN3CCC(NCc4cc5cccc(O)c5c(=O)[nH]4)CC3)c2c1	inactive
Cc1nc(C)c(CC(=O)Nc2ccc(-c3cccc(-c4nc5ccc(C(F)(F)F)cc5[nH]4)c3)cc2)s1	inactive
COc1ccc(N2CCN(c3nc(Nc4ccc(NC(C)=O)cc4)nc(N4CCCC4)n3)CC2)cc1	inactive
Cc1csc(-c2nc(NCCc3c(C)noc3C)ncc2-c2ccsc2)n1	inactive
CCOC(=O)c1cc(Cl)ccc1OCCCON1C(N)=NC(N)=NC1(C)C	inactive
CN(C)CCOc1cc(NC(=O)Nc2ccc(Cl)cc2C(F)(F)F)ccc1I	inactive
CC(O)C1CCCCN1C(=O)c1cccc(-c2ccc(-c3nc4ccc(C(F)(F)F)cc4[nH]3)cc2)c1 (stereo not given)	inactive
Cc1cc(NC(=O)NCCN2CCC(NS(=O)(=O)c3ccc(Br)cc3)C2)c2ccccc2n1 (stereo not given)	inactive
CN1CCN(CC(=O)Nc2cccc(-c3ccc(-c4nc5ccc(C(F)(F)F)cc5[nH]4)s3)c2)CC1	inactive
O=C(NC1CCN(c2ccnc(Nc3ccc(F)cc3)n2)C1)c1cc2ccccc2s1 (stereo not given)	inactive
CC(CN)OCn1cnc2c(N)ncnc21 (stereo not given)	inactive
COc1ccc(Nc2nccc(N3CCC(NC(=O)c4cccc(C#N)c4)C3)n2)cc1 (stereo not given)	inactive
CCc1cn2c3c(cc(C(=O)N[C@@H](Cc4ccccc4)[C@H](O)CN[C@@H](C)CC)cc13)N(C)S(=O)(=O)CC2	inactive
COc1ccccc1-c1nc2nc(N)nc(N)c2nc1-c1ccccc1OC	inactive
COc1cc(NC(=O)CCCCCCCCN2CCN(C)CC2)c2ncccc2c1	inactive
CN(Cc1cccc(O)c1)C1CCN(c2cc(NC(=O)c3ccc(F)cc3)ccn2)C1 (stereo not given)	inactive
O=C(Nc1ccc(OC(F)(F)F)cc1)Nc1ccc([N+](=O)[O-])cc1	inactive
CC(C)CNCc1ccc(-c2ccccc2CNC2CCN(Cc3ccccc3)CC2)cc1	inactive
CN1CCN(CCCN(Cc2ccc(-c3cccc(CNCc4ccc5c(c4)OCO5)c3)cc2)C(=O)NCCc2ccccc2)CC1	inactive
COc1cc2cc(Cc3cnc(N)nc3N)ccc2c(OC)c1OC	inactive
Cc1cc(N2CCC(NS(=O)(=O)c3ccc(F)cc3)CC2)nc(Nc2cccc(C#N)c2)n1	inactive

biological target: Plasmodium falciparum protein kinase 6 (PK6, PF3D7_1337100) (UniProt Q8IDW1); experiment: PfPK6 kinase inhibitors, biochemical, TCAMS library (AID 1159586); conditions: recombinant PfPK6, Kinase-Glo ATP depletion luminescence
Sequence (Q8IDW1 1-305): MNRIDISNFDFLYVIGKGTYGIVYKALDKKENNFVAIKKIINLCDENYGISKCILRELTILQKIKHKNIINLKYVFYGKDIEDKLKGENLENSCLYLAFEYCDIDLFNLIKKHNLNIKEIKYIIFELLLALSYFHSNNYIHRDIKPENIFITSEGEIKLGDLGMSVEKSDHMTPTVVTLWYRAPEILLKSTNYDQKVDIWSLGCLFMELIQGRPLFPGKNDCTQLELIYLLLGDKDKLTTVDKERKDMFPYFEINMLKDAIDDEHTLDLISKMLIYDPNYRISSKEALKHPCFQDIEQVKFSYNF

Structure (SMILES)	outcome
CCc1c(CCNCCCCCCNCCc2ccc(Br)cc2)ccc(O)c1O	inactive
O=C(c1cc(-c2cccs2)[nH]n1)N1CCN(S(=O)(=O)c2ccc(Cl)cc2)CC1	inactive
Nc1nc(N)c2c(ccc3c2ccn3Cc2ccc(Cl)cc2)n1	inactive
CC[C@@H]([C@@H](Cc1cc2ccccc2s1)C(=O)N[C@@H](CCCCNC(=O)OCc1ccccc1)C(=O)Nc1ccccn1)N(O)C=O	inactive
CCc1cc(C(=O)c2cccc(C)c2)c(NC(=O)CN2CCN(C(=O)c3ccco3)CC2)s1	inactive
NC(=O)CCC(NC(=O)CNC(=O)Nc1cccc(C(F)(F)F)c1)C(=O)O (stereo not given)	inactive
CCOC(=O)N/N=C/[C@H](CCc1ccccc1)NC(=O)[C@H](CC(C)C)NC(=O)c1cc2cccc(OC)c2o1	inactive
NC(N)=NN=Cc1c2ccccc2c(Cl)c2c(Cl)cccc12	inactive
NC1=NC(c2ccccc2)(c2ccccc2)C(=O)N1CC=Cc1ccccc1	inactive
Cc1cccc(CNc2nc(C)cc(N[C@@H](Cc3ccccc3)C(=O)NC3CCCC3)n2)c1	inactive
O=C(Nc1cccc(-c2ccc(-c3nc4ccccc4[nH]3)cc2)c1)Nc1ccc(F)c(F)c1F	inactive
O=C(Nc1ccccc1)N(Cc1cccc(-c2cccc(CNCCc3ccccc3)c2)c1)C1CCN(Cc2ccccc2)CC1	inactive
COc1ccc(CCN(Cc2cccs2)C(=O)c2cc3sccc3n2C)cc1OC	inactive
CN(C)c1ccc(-c2ccc(C(=O)NC3CCN(Cc4ccc5c(c4)OCCO5)CC3)s2)cc1	inactive
Clc1ccc(CNc2ccnc(NCc3cccnc3N3CCCC3)n2)c(Cl)c1	inactive
CN1CCC(N2CCN(Cc3cccc(-c4ccc(-c5nc6ccccc6[nH]5)cc4)c3)CC2)CC1	inactive
CCCCCn1c(Sc2ccc(C#N)c([N+](=O)[O-])c2)nnc1-c1cc(OC)cc(OC)c1	inactive
CCN(CC)C(=O)c1cccc(/C=C/c2ccc(-c3c(C)[nH]c(C)c(Cl)c3=O)cc2)c1	inactive
O=C(NC1CC1)c1cnc(N2CCC(c3ccccc3)CC2)c(Cl)c1	inactive
COc1ccc2nccc([C@@H](O)CN3CCC(NCc4cc5cccc(O)c5c(=O)[nH]4)CC3)c2c1	inactive

Structure (SMILES)	outcome
Cc1nc(C)c(CC(=O)Nc2ccc(-c3cccc(-c4nc5ccc(C(F)(F)F)cc5[nH]4)c3)cc2)s1	inactive
COc1ccc(N2CCN(c3nc(Nc4ccc(NC(C)=O)cc4)nc(N4CCCC4)n3)CC2)cc1	inactive
Cc1csc(-c2nc(NCCc3c(C)noc3C)ncc2-c2ccsc2)n1	inactive
CCOC(=O)c1cc(Cl)ccc1OCCCON1C(N)=NC(N)=NC1(C)C	inactive
CN(C)CCOc1cc(NC(=O)Nc2ccc(Cl)cc2C(F)(F)F)ccc1I	inactive
CC(O)C1CCCCN1C(=O)c1cccc(-c2ccc(-c3nc4ccc(C(F)(F)F)cc4[nH]3)cc2)c1 (stereo not given)	inactive
Cc1cc(NC(=O)NCCN2CCC(NS(=O)(=O)c3ccc(Br)cc3)C2)c2ccccc2n1 (stereo not given)	inactive
CN1CCN(CC(=O)Nc2cccc(-c3ccc(-c4nc5ccc(C(F)(F)F)cc5[nH]4)s3)c2)CC1	inactive
O=C(NC1CCN(c2ccnc(Nc3ccc(F)cc3)n2)C1)c1cc2ccccc2s1 (stereo not given)	inactive
CC(CN)OCn1cnc2c(N)ncnc21 (stereo not given)	inactive
COc1ccc(Nc2nccc(N3CCC(NC(=O)c4cccc(C#N)c4)C3)n2)cc1 (stereo not given)	inactive
CCc1cn2c3c(cc(C(=O)N[C@@H](Cc4ccccc4)[C@H](O)CN[C@@H](C)CC)cc13)N(C)S(=O)(=O)CC2	inactive
COc1ccccc1-c1nc2nc(N)nc(N)c2nc1-c1ccccc1OC	inactive
COc1cc(NC(=O)CCCCCCCCN2CCN(C)CC2)c2ncccc2c1	inactive
CN(Cc1cccc(O)c1)C1CCN(c2cc(NC(=O)c3ccc(F)cc3)ccn2)C1 (stereo not given)	inactive
O=C(Nc1ccc(OC(F)(F)F)cc1)Nc1ccc([N+](=O)[O-])cc1	inactive
CC(C)CNCc1ccc(-c2ccccc2CNC2CCN(Cc3ccccc3)CC2)cc1	inactive
CN1CCN(CCCN(Cc2ccc(-c3cccc(CNCc4ccc5c(c4)OCO5)c3)cc2)C(=O)NCCc2ccccc2)CC1	inactive
COc1cc2cc(Cc3cnc(N)nc3N)ccc2c(OC)c1OC	inactive
Cc1cc(N2CCC(NS(=O)(=O)c3ccc(F)cc3)CC2)nc(Nc2cccc(C#N)c2)n1	inactive
